Compound activity deposited in PubChem BioAssay by several laboratories.
NR5A2 inv ag = NR5A2 inverse agonism in reporter assay; O00482; HEK293T StAR-luciferase reporter, LRH-1 transfected, 24 h; inhibition, % at 3.6 µM; 360,000 tested, 0.13% active; AID 602396;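 active means inhibition above the mean inhibition of all tested compounds plus 3 SD, cut at about 73% in these data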
NCOA2 inhibitor = inhibits human steroid receptor coactivator 2; HEK293 GAL4-SRC2 luciferase reporter, luminescence; inhibition, % at 9 µM; 370,000 tested, 0.17% active;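 active means inhibition above the mean inhibition of all tested compounds plus 3 SD, set per campaign, cut at about 52% in these data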
SRC1 inh = inhibitors of human steroid receptor coactivator 1 (SRC1); Q15788; HEK293 GAL4-SRC1 luciferase reporter, luminescence; inhibition, % at 3.6 µM; 360,000 tested, 0.12% active; AID 588354;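 active means inhibition above the campaign mean plus 3 SD, with each screening campaign given its own cutoff, cut at about 60% in these data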
COUP-TFII inh = inhibitors of human COUP-TFII (NR2F2). P24468. HEK293T NGFI-A luciferase reporter, luminescence. inhibition, % at 8.6 µM. 370,000 tested, 0.7% active;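 active means inhibition above a per-plate cutoff, mean inhibition of test wells between control levels plus 3 SD, cut at about 38% in these data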;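 further: cells cotransfected with COUP-TFII expression vector driving the NGFI-A reporter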
SRC3 inh = human NCOA3 inhibition. Q9Y6Q9. inhibition, % at 3.6 µM. HEK293 GAL4-SRC3 luciferase reporter, luminescence. 360,000 tested, 0.17% active. AID 588352;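 active means inhibition above a per-campaign cutoff, the mean of all compounds plus 3 SD, cut at about 60% in these data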;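 further: higher means less SRC3-driven luciferase light from the GAL4 reporter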
Gli-Sufu antag = antagonists of Gli-Sufu signaling; Sufu-KO-LIGHT fibroblasts, Gli luciferase reporter luminescence; inhibition, % at 5 µM; 340,000 tested, 0.74% active;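 active means inhibition above about 55%, limit read from the data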
Gli antag conf = confirmation of Gli-SUFU pathway antagonists. inhibition, % at 5 µM. Sufu-KO-LIGHT cells, Gli luciferase reporter, luminescence. AID 602428. 2,500 tested, 40% active. shares compounds with Gli-Sufu antag;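 active means mean inhibition at 5 µM reaching about 45%, limit read from the data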
SufuKO cytotox = counter-screen for Gli-SUFU antagonists: cytotoxicity; 2,500 tested, 32% active; Sufu-KO-LIGHT cells cytotoxicity, ATP luminescence; shares compounds with Gli-Sufu antag; cytotoxicity, % at 5 µM;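 active means mean cytotoxicity at 5 µM above about 25%, limit read from the data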;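 further: cells exposed to compound overnight for roughly 16 to 18 hours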
Wnt3a counter = Wnt3a reporter inhibition counter-screen | inhibition, % at 6.25 µM | shares compounds with Gli-Sufu antag | 2,500 tested, 20% active | AID 651995 | Wnt-LIGHT cells, Wnt3a-driven luciferase reporter, luminescence;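 active means mean inhibition above about 25%, limit read from the data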
Numbers stand for hits; n = inactive; x = not tested or not shown. Shown are actives, neighbours in structure and some others; about 1.3% of the full set was active somewhere.

SMILES	NR5A2 inv ag	NCOA2 inhibitor	SRC1 inh	COUP-TFII inh	SRC3 inh	Gli-Sufu antag	Gli antag conf	SufuKO cytotox	Wnt3a counter
CC1CCN(Cc2c(C(=O)N/N=C/c3cc(Br)ccc3O)nnn2-c2nonc2N)CC1	n	n	n	n	68.2	86.5	x	x	x
C[C@@H]1COC(=O)[C@@H](NC(=O)OCC2c3ccccc3-c3ccccc32)C/C=C\C[C@@H](CC(=O)N(CCO)Cc2ccccc2)C(=O)N1	n	n	n	n	n	75	70	n	n
C[C@@H]1CCN(C2CC2)S(=O)(=O)c2ccc(N3CC[C@@H](O)C3)cc2O1	x	n	x	n	x	x	x	x	x
COc1ccc(CCNC(=O)c2cccc(S(=O)(=O)N3CCCC3)c2)cc1OC	n	n	n	n	n	n	x	x	x
O=S1(=O)c2ccc(Br)cc2OC[C@@H](Cc2ccccc2)N1Cc1cn(CCC2OCCCO2)nn1	x	n	x	n	x	x	x	x	x
O=[N+]([O-])c1ccc(Oc2ccc(C(F)(F)F)cn2)cc1	n	n	n	n	n	n	x	x	x
CCc1ccccc1NC(=O)Nc1cccn(Cc2ccccc2F)c1=O	n	n	n	n	n	n	x	x	x
CC(C(=O)NCCS(=O)(=O)c1ccc(Cl)cc1)S(=O)(=O)c1ccc(Cl)cc1 (stereo not drawn)	n	n	n	n	n	72	n	n	n
COc1ccccc1CNC(=O)[C@H](C)N1C(=O)N2CCc3c([nH]c4ccccc34)[C@@]2(C)C1=O	n	n	n	n	n	65.9	n	n	n
COc1ccc(N2CCN(CCCNC(=O)Cn3c(=O)c4cccn4c4cccnc43)CC2)c(OC)c1	x	x	x	n	x	x	x	x	x
O=C(OC12CCCN(C1)/C(=C/c1ccccc1)C2)C1CCCC1 (stereo not drawn)	x	n	x	n	x	x	x	x	x
CCC1Sc2ccc(S(=O)(=O)Nc3ccc(OC)cc3)cc2NC1=O (stereo not drawn)	n	n	n	n	n	n	x	x	x
CCOC(=O)N(C)[C@H]1C[C@H]2c3[nH]c4c(-c5cccc(C)c5)cccc4c3CCN2C[C@H]1[C@H](C)O	x	n	x	n	x	x	x	x	x
COc1ccc(F)cc1COc1nc(C)nc2ccccc12	n	n	n	n	n	61	n	n	n
Cc1cc(C(=O)COc2cccnc2[N+](=O)[O-])c(C)n1Cc1cccs1	n	n	n	n	n	71	n	n	49
COc1ccc(NS(=O)(=O)c2ccc(C)c(C(=O)NC3CCN(Cc4ccccc4)CC3)c2)cc1	n	n	n	n	n	n	x	x	x
COc1cc(Nc2cc(C)n(-c3cc(OC)cc(OC)c3)c(=O)c2)cc(OC)c1	x	n	x	n	x	x	x	x	x
O=C(/C=C/c1ccco1)Nc1ccc(-c2nc3ccccc3[nH]2)cc1	n	n	n	n	n	66.8	54.5	n	n
Cc1cc(/C=C2\SC(=S)N(Cc3ccco3)C2=O)c(C)n1-c1ccccc1	n	n	n	n	n	n	x	x	x
C=CCNC(=O)c1ccc(CN2CCC(Cc3ccccc3)CC2)cc1	n	n	n	n	n	55.9	n	n	n
COc1ccccc1CCn1cnc(-c2ccc(Cl)cc2)c1CC(C)C	x	n	x	n	x	x	x	x	x
Nc1cc2c3c(cccc3c1)C(=O)N(CCN1CCCC1)C2=O	n	n	n	n	n	n	x	x	x
Fc1ccc2nc(-c3ccc(CN4CCC(c5nc6ccccc6[nH]5)CC4)cc3)c(-c3ccccc3)nc2c1	x	n	x	n	x	x	x	x	x
Cn1c(Cc2csc(N)n2)nnc1SCC(=O)NCc1ccccc1	n	n	n	n	n	95	n	n	n
Cc1ccc(S(=O)(=O)Nc2ccc3c(c2)CC(=O)N([C@H](C)CO)C[C@@H](C)[C@H](CN(C)S(=O)(=O)c2ccccc2)O3)cc1	n	n	n	n	n	n	x	x	x
O=C1C(Cl)=C(N2CCCCC2)C(=O)N1c1ccccc1Cl	n	n	n	n	n	60	n	n	n
COc1ccccc1N1CCN(C(=O)c2ccc3c(c2)nc(C)n3-c2cc(OC)c(OC)c(OC)c2)CC1	x	n	x	n	x	x	x	x	x
Cc1cccc(OC[C@@H](O)CN2CCC(C(O)(c3ccccc3)c3ccccc3)CC2)c1	x	n	x	n	x	x	x	x	x
